Reference: the supplement of paper PMC10338343
± gives the standard deviation.

Assays:
[1] = system: MILI (PIWIL2) piRISC loaded with piRNA #1 (26 nt); assay: pre-steady-state target cleavage rate (min^-1); guide: piRNA #1 5'p-UGAGGUAGUAGGUUGUAUAGUAUCCA; higher = faster piRNA-guided slicing of the target; conditions: auxiliary factor: 500 nM mouse GTSF1
In short: (§1)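 Cleave-'n-Seq: 1 nM active affinity-purified piRISC with one synthetic guide and 0.1 nM transcribed, DNA-blocked target RNA library were mixed, with or without 500 nM GTSF1 partner protein, in HEPES–potassium acetate buffer at 33 °C for 0–8 or 0–960 min. Uncleaved targets were sequenced and normalised to depth and to weakly complementary targets, three trials were pooled, and k3 was capped at 0.0001 min^-1. The pre-steady-state cleavage rate was fitted […].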

[2] = system: EfPiwi piRISC loaded with piRNA #1 (26 nt); assay: pre-steady-state target cleavage rate (min^-1); auxiliary factor: 500 nM Ephydatia muelleri Gtsf1; guide: piRNA #1 5'p-UGAGGUAGUAGGUUGUAUAGUAUCCA; MIWI and MILI are mouse PIWI proteins and EfPiwi is from a freshwater sponge; tags in brackets are library labels; higher = faster piRNA-guided slicing of the target
In short: as §1

GGAGACGAGACUAUACAACCUACUACCUCA
pre-steady-state target cleavage rate [1]: 0.214 ± 0.034 | pre-steady-state target cleavage rate [2]: 0.0942 ± 0.032

GGAGACCUUACUUUACAUCCUACUACCUCA
pre-steady-state target cleavage rate [1]: 0.26 ± 0.022 | pre-steady-state target cleavage rate [2]: 0.00417 ± 0.0035

GGAGACCAUACUAUACAACCUACUACACUCA
pre-steady-state target cleavage rate [1]: 0.204 ± 0.027 | pre-steady-state target cleavage rate [2]: 0.00487 ± 0.0033

GGAGACCUUACUAUACAACCUACGACCUCA
pre-steady-state target cleavage rate [1]: 0.113 ± 0.012 | pre-steady-state target cleavage rate [2]: 0.00282 ± 0.0024

GGAGUGGAUACUAAACAAGCUACUACCUCA
pre-steady-state target cleavage rate [1]: 0.211 ± 0.013 | pre-steady-state target cleavage rate [2]: 0.00401 ± 0.0019

GGAGUGGAUACAAUACAACCUUCUACCUCA
pre-steady-state target cleavage rate [1]: 0.0111 ± 0.0024 | pre-steady-state target cleavage rate [2]: 0.00456 ± 0.0022

GGAGACGAUACUAUACAACCUACUACCGCA
pre-steady-state target cleavage rate [1]: 0.161 ± 0.021 | pre-steady-state target cleavage rate [2]: 0.00926 ± 0.0033

GGAGACCUAACUAUACAACCUACUACUCUCA
pre-steady-state target cleavage rate [1]: 0.208 ± 0.028 | pre-steady-state target cleavage rate [2]: 0.00491 ± 0.0044

GGAGACGAUACUAUACAUCCUACUACCUCA
pre-steady-state target cleavage rate [1]: 0.289 ± 0.024 | pre-steady-state target cleavage rate [2]: 0.00772 ± 0.0032

GGAGACCUAACUAUACAACCUCCUACCUCA
pre-steady-state target cleavage rate [1]: 0.0273 ± 0.011 | pre-steady-state target cleavage rate [2]: 0.00446 ± 0.0029

GGAGACCAUACUAUACAACGUACUACCUGA
pre-steady-state target cleavage rate [1]: 0.011 ± 0.0036 | pre-steady-state target cleavage rate [2]: 0.00457 ± 0.0027

GGAGAGGUUACUAUACUACCUACUACCUCA
pre-steady-state target cleavage rate [1]: 0.151 ± 0.011 | pre-steady-state target cleavage rate [2]: 0.00488 ± 0.0024

GGAGACCAAACUUUACAACCUACUACCUCA
pre-steady-state target cleavage rate [1]: 0.137 ± 0.034 | pre-steady-state target cleavage rate [2]: 0.011 ± 0.0057

GGAGAGGAUACUAUACAAGCUACUUCCUCA
pre-steady-state target cleavage rate [1]: 0.0737 ± 0.013 | pre-steady-state target cleavage rate [2]: 0.00375 ± 0.0015

GGAGACGAUACUAUACUACCUACAACCUCA
pre-steady-state target cleavage rate [1]: 0.181 ± 0.017 | pre-steady-state target cleavage rate [2]: 0.00176 ± 0.0015

GGAGACCAUACUAUAGAACCUACUACGUCA
pre-steady-state target cleavage rate [1]: 0.0697 ± 0.013 | pre-steady-state target cleavage rate [2]: 0.00374 ± 0.0034

GGAGACCUUACUAUACAACCUACUACCUCC [g2:g22:cont:t1C]
pre-steady-state target cleavage rate [1]: 0.172 ± 0.017 | pre-steady-state target cleavage rate [2]: 0.0065 ± 0.0027

GGAGUGGAUACUAUACAACCUACUAGCCUCA
pre-steady-state target cleavage rate [1]: 0.115 ± 0.019 | pre-steady-state target cleavage rate [2]: 0.00369 ± 0.0017

GGAGACCUAUGAAUACAACCUACUACCUCG [g2:g18:cont:t1G]
pre-steady-state target cleavage rate [1]: 0.0085 ± 0.002 | pre-steady-state target cleavage rate [2]: 0.00485 ± 0.004

GGAGACCAAUCUAUACAACCUACUACCUCA
pre-steady-state target cleavage rate [1]: 0.117 ± 0.02 | pre-steady-state target cleavage rate [2]: 0.0121 ± 0.0056

GGAGACGAUUCUAUACAACCUACUACCUCA
pre-steady-state target cleavage rate [1]: 0.209 ± 0.013 | pre-steady-state target cleavage rate [2]: 0.0774 ± 0.03

GGAGACCAUACUAUACAACCUACAUACCUCA
pre-steady-state target cleavage rate [1]: 0.146 ± 0.018 | pre-steady-state target cleavage rate [2]: 0.00306 ± 0.0029

GGAGAGGAUACUAUACAACCUACUACCUCA [g2:g25:cont:t1A]
pre-steady-state target cleavage rate [1]: 0.206 ± 0.017 | pre-steady-state target cleavage rate [2]: 0.0912 ± 0.033

GGAGACCAUACUAUACAACCUACUAGCUCA
pre-steady-state target cleavage rate [1]: 0.137 ± 0.025 | pre-steady-state target cleavage rate [2]: 0.00491 ± 0.0023

GGAGUGGAUACUAUACAACCUCCUACCUCA
pre-steady-state target cleavage rate [1]: 0.0339 ± 0.0035 | pre-steady-state target cleavage rate [2]: 0.0053 ± 0.0019

GGAGAGGAUACAAUACAACCAACUACCUCA
pre-steady-state target cleavage rate [1]: 0.00985 ± 0.0026 | pre-steady-state target cleavage rate [2]: 0.00366 ± 0.0019
